Screening data deposited in PubChem BioAssay by National Center for Advancing Translational Sciences (NCATS).
A selection: hits, their analogues and other compounds. The true share with any hit is near 9.2%.
ELG1 DNA repair = ELG1-dependent DNA repair inhibition; AID 504467; HEK293T ELG1-luciferase reporter, luminescence, 16 h; DNA damage induced by 5-fluorouridine; Potency, µM (highest dose often 46.1 µM), for inactives: at the highest dose activity change, negative = inhibition, usual class: inhibitors; 2.3% of 330,000 active; note: % is set by controls: 0 for no effect and ±100 for the full control effect; nearly all actives have a fitted effect of over 55% in size
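Step one: seed 2,000 cells per well. Step two: pin-transfer compound or DMSO alongside 5-fluorouridine. Step three: incubate 16 hr, 37 °C, 5% CO2. Step four: add ONE-Glo, wait 30 min, read luminescence.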
SMN2 splice up = SMN2 splice variant enhancement; HEK293 SMN2-luciferase splicing reporter, luminescence, 30-36 h; Potency, µM (highest dose often 46.1 µM), for inactives: at the highest dose activity change, positive = activation, hits mostly activators; 2.8% of 210,000 active; note: % of control where 0% means no effect; nearly all actives have a fitted effect of over 55% in size
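HEK293 cells carry an SMN2 minigene-luciferase reporter in which exon 7 inclusion puts luciferase in frame. Cells were seeded at 2000 cells/well, attached for 10-12 hours, then exposed to compounds for 30-36 hours at 37C before ONE-Glo luminescence.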
Rab9 prom act = activators of Rab9 promoter | Huh7 Rab9 promoter-luciferase reporter, luminescence, 24 h | 2.8% of 320,000 active | Potency, µM (top dose mostly 9.22 µM), for inactives: at the top dose activation, negative = inhibition, usual class: activators; note: % of control where 0% means no effect; nearly all actives have a fitted effect of over 60% in size
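Huh7 reporter line, Rab9 promoter upstream of luciferase. Compound exposure 24 h at 37 °C in reduced-serum medium with 10% FBS. Read-out: luminescence.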
FLuc modulator = inhibits or activates purified firefly luciferase, miR-21 counter-screen; 6.9% of 360,000 active; P08659; Potency, µM (series often up to 57.5 µM), inactives show at the top dose activity change, negative = inhibition, usual class: inhibitors; purified FLuc, Km substrates, luminescence inhibition;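 note: plate controls were vehicle for no effect and reference inhibitor for full effect; nearly all actives have a fitted effect of over 55% in size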
Target sequence (P08659 whole entry, looked up): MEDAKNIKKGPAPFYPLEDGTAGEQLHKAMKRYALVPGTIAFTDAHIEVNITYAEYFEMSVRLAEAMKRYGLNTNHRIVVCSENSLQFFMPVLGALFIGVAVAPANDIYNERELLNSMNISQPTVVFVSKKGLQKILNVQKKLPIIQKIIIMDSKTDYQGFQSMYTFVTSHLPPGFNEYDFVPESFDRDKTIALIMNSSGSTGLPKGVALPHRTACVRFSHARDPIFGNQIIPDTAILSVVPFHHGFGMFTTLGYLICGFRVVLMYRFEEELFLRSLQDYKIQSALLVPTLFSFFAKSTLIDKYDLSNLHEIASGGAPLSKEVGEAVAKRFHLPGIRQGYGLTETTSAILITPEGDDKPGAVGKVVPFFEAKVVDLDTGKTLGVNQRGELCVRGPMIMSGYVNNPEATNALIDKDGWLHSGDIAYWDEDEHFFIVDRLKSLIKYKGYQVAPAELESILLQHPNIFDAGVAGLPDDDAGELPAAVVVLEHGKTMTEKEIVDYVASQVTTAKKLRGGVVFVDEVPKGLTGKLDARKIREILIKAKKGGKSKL
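Biochemical qHTS of compounds, final roughly 60 µM downward over six points, against 10 nM purified firefly luciferase using Km concentrations of substrates (10 uM D-luciferin, 10 uM ATP) in Tris acetate pH 7.5 buffer; luminescence output.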
ELG1 genotoxic = inducers of genotoxicity in HEK293T ELG1-luciferase cells; HEK293T ELG1-luciferase reporter, luminescence, 16 h; Potency, µM (top dose mostly 46 µM), for the others: top-dose activity change, positive = activation, hits mostly activators; 1.3% of 330,000 active; AID 504466; note: % of control where 0% means no effect; nearly all actives have a fitted effect of over 60% in size
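DMSO vehicle served as control against compound-treated ELG1-luciferase HEK293T cells; exposure lasted 16 hr at 37 °C and 5% CO2, followed by ONE-Glo luminescence detection after 30 min.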
NPC1 promoter act = activates the NPC1 promoter | 2.4% of 320,000 active | Potency, µM (doses to about 9.22 µM), for the others: at the top dose activation, usual class: activators | Huh7 NPC1 promoter luciferase reporter, 24 h; note: % of control where 0% means no effect; nearly all actives have a fitted effect of over 60% in size
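Stable NPC1-promoter luciferase Huh7 line; cpd (DMSO) 24 h, 37 °C, 5% CO2; Amplite luciferase reagent 10 min RT; luminescence readout. qHTS format.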
Numbers without * were called inactive; ? = inconclusive; / = no result shown. Calls come from the whole dose curve; as a rule, active = well fitted curve in the direction sought with a large enough effect; inconclusive = small, poorly fitted or top-dose-only effect, or another doubt; inactive = no such curve, though single readings can be large; an effect the other way counts as inactive or inconclusive. Potency is the fitted concentration of half-maximal effect.

SMILES	ELG1 DNA repair	SMN2 splice up	Rab9 prom act	FLuc modulator	ELG1 genotoxic	NPC1 promoter act
Cc1ccnc(NC(=O)CNC(=O)Cc2cccc3ccccc23)c1	?	/	-1%	24µM*	15µM*	6%
CCOC(=O)c1nn(-c2ccc(F)cc2)c(=O)cc1OCC(=O)N1CCN(c2ccccc2)CC1	0%	/	2%	2%	-1%	7%
Cc1ccc(C(=O)c2cc3ccccc3o2)cc1[N+](=O)[O-]	1%	-4%	2.8µM*	7.6µM*	?	?
COc1ccc(-c2cn3cc([N+](=O)[O-])ccc3n2)cc1OC	?	?	?	15µM*	?	26%
O=C(N/N=C\c1cccnc1)c1ccc(Cl)s1	?	/	16%	13µM*	?	1%
COc1cccc(NC(=O)Nc2ccncc2)c1	10%	/	18%	?	-2%	-1%
O=C(COc1ccccc1Cl)N1CCc2ccccc2C1	?	/	28%	?	7%	15%
CC(/C=N/NC(=O)Cc1cc(=O)[nH][nH]1)=C\c1ccccc1	6%	-13%	-11%	15µM*	2%	-3%
CC1CCCCN1CCCNC(=O)Cn1ncc2c3ccccc3n(Cc3ccccc3F)c2c1=O (stereo not given)	/	1%	/	-1%	/	/
Cc1cc2c(s1)c(C#N)c(C(=O)NCc1ccccc1F)n2C	/	/	17%	-2%	/	-2%
Cc1ccc(C(=O)N2CCN(c3ccccc3)CC2)cc1NC(=O)c1nsc2ccccc12	/	/	/	-4%	/	/
Nc1c(C(=O)NCCN2CCOCC2)c2nc3ccccc3nc2n1-c1cccc(F)c1	?	0%	-4%	-1%	-1%	-1%
NC(=O)c1ccsc1NC(=O)COc1ccccc1	?	13µM*	3.2µM*	12µM*	8.9µM*	?
Nc1c(C(=O)Nc2ccc3c(c2)OCCO3)nnn1Cc1ccc(Br)cc1	?	/	1.1µM*	?	?	1.6µM*
Cc1cccc(NC(=O)C2CCCN(c3nnc(-n4c(C)ccc4C)s3)C2)c1C (stereo not given)	/	-2%	/	-9%	/	/
COc1ccc(NC(=O)c2ccc(COc3ccc(C)cc3)o2)cc1	-1%	/	29%	11µM*	5%	26%
CC1CCN(c2ccc(-c3cccc(NC(=O)c4ccco4)c3)nn2)CC1	?	/	1µM*	0.15µM*	0.52µM*	1.3µM*
COc1ccc(N=Cc2ccc[nH]2)cc1	9%	6%	-4%	9.5µM*	18%	2%
O=C(NNC(=S)Nc1ccccc1)c1ccc2ncccc2c1	28%	14%	?	?	5%	7%
FC(F)(F)c1cc(NC2CCCCC2)ccn1	8.2µM*	/	-3%	-8%	-10%	1%
O=C(Nc1ccc2c(c1)OCCO2)c1cnc2n(c1=O)CCS2	?	20µM*	2µM*	9.5µM*	9.2µM*	2.5µM*
CCCOc1ccccc1-c1nc2c([nH]1)c(=O)[nH]c(=O)n2C	13%	28µM*	-1%	7%	?	-1%
O=C(CSc1nnc(-c2ccccc2Cl)o1)N1CCCC1	?	/	?	15µM*	?	?
COC(=O)c1c(-c2ccc(Br)cc2)csc1NC(=O)Cc1ccc(OC)c(OC)c1	18µM*	-74%	-19%	0%	-13%	-2%
CC(/C=N/NC(=O)c1ccncc1)=C\c1ccccc1	?	-7%	-2%	7.6µM*	6%	19%
SMILES	ELG1 DNA repair	SMN2 splice up	Rab9 prom act	FLuc modulator	ELG1 genotoxic	NPC1 promoter act
N#Cc1ccccc1CSc1nc2ccc(NC(=O)c3ccccc3C(=O)O)cc2s1	?	/	2%	?	12%	-5%
Cc1cccc(-c2nc3cc(NC(=O)c4ccc(OCC(C)C)cc4)ccc3o2)c1	/	6%	/	-5%	/	/
CCN(CC)S(=O)(=O)c1ccc2oc(Nc3ccccc3)nc2c1	?	/	?	15µM*	?	?
COc1cccc(NC(=O)CSc2ccc3nnc(CCNC(=O)c4ccccc4)n3n2)c1	1%	/	6%	-2%	-3%	-3%
O=C1CCCCN1CC(=O)N1CCCC(Nc2ccc(F)cc2)C1 (stereo not given)	0%	/	-5%	1%	1%	-17%
O=C(CSc1nc2scc(-c3ccccc3)c2c(=O)[nH]1)N1CCOCC1	11%	/	0%	-1%	-3%	-2%
CCCc1cc(=O)oc2cc(C)cc(OCC(=O)NCCN3CCOCC3)c12	4%	/	-3%	-2%	-1%	3%
COc1ccc(-c2cc(C(=O)Nc3ccccc3SC)no2)cc1	?	7%	25%	-1%	5%	5%
CC1=CC2=NC(=O)/C(=C\c3cccn3CCOc3cc(C)cc(C)c3)C(=N)N2O1	21µM*	18%	-2%	0%	-3%	0%
COC1=C/C(=C/c2c(N)n3c(nc2=O)sc2cc(S(C)(=O)=O)ccc23)C=CC1=O	?	/	27%	9.5µM*	4%	-1%
O=[N+]([O-])c1ccc(/C=N/NC(=S)Nc2ccccc2F)o1	?	5%	-1%	?	7%	1%
CSc1ccc(C2c3c(-c4ccccc4O)n[nH]c3C(=O)N2Cc2ccncc2)cc1 (stereo not given)	/	1%	/	?	/	/
Cc1ccc(S(=O)(=O)Nn2c(O)c(C=C3N=c4ccccc4=N3)sc2=S)cc1	0%	/	2%	17µM*	-3%	0%
CC(C)(C)c1ccc(OCCC(=O)NNC(=O)c2ccccc2)cc1	1%	/	-1%	13%	0%	1%
Cc1cccc(-c2nc3cc(NC(=O)C4CCCO4)ccc3o2)c1 (stereo not given)	?	1µM*	0.28µM*	0.85µM*	1.2µM*	0.32µM*
CCC(C)(C)C(=O)Nc1nnc(CCc2ccccc2)s1	?	/	4µM*	?	21µM*	2.8µM*
CCn1c(=O)sc2cc(NS(=O)(=O)c3ccc(F)c(C)c3)ccc21	/	-41%	/	-15%	/	/
CSc1nsc(SCC(=O)Nc2ccc(C(C)=O)cc2)n1	?	13µM*	15%	21µM*	8.2µM*	24%
Cc1ccc(-n2ncc3c(=O)n(CC(=O)OCc4ccccc4)cnc32)cc1	?	-8%	18%	?	8%	7%
O=C(Nc1nc2ccccc2s1)c1cccc(N2C(=O)CCC2=O)c1	7%	/	4%	-1%	-7%	-5%
CC(Oc1ccccc1F)C(=O)Nc1ccc(-c2nc3ccccc3s2)cc1 (stereo not given)	/	/	/	-7%	/	/
CC(C)N(C(=O)N1CCC(c2nc(-c3ccncc3)no2)CC1)C(C)C	16µM*	-90%	-9%	2%	?	1%
